Reference: PubChem BioAssay AID1508600 (Functional Genomics Laboratory (NCATS/FGL), 2020)
Among all 53,000 sequences or so, about 3,700 (7%) were called active.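 Rule for the calls: active = gene knockdowns whose robust z-score for IL-1 alpha signal is at least 2 or at most -2, so actives lie on both sides; inactive = the rest.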 The full list was thinned out, with actives kept by preference.

Experiment: Components of the Cytosolic LPS Sensing Pathway: Gene Identification via Genome-wide siRNA Screen;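 note: robust z of the log signal after scaling to non-targeting control siRNA wells of the plate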
Conditions: RAW264.7 macrophages, IL-1a HTRF, actives lie on both sides, screened at 100 nM (by protocol), cells primed 5 h with Pam3CSK4 first
How it was run: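 Supernatant IL-1a by HTRF from RAW264.7 cells primed with Pam3CSK4 (5 hours) and transfected with LipidA (24 hour) after 48h siRNA knockdown at 100 nM; cell viability checked with CellTiter-Glo.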

z-score, active:
GGCAUGUUCCUCAUAUGCCTT against Lrit1 -2.01, GCCAGUCCUUCAAGUGUAUTT against Jak2 4.16, GGUGUGUAUGGUGCUAGGATT against Olfr1507 -2.43, CCUGUUUCAGUCAUUAGUGTT against Slc22a2 2.6, CCUUUUGUUUUACCUACUCTT against Tbx22 2.32, GGAUGUGCACGAAGGACAGTT against Cdh2 2.09, GCGCAAUAUAGAGUCAUCATT against Rnls -2.83, GGCUUUUAAGUUCUUCCAGTT against Ptbp3 2.44, GGCUAUGAGGACUCCUAUGTT against Plekha7 -2.53, GGUAGAACAACAGAACAAUTT against Myo5b 2.9, GCUGGGUUAUGAGAUUUCUTT against Tns2 2.26, GGAUAGAGCACAGAUCCAGTT against St8sia5 2.38, GGCGGUGAUCCAGGGUUUATT against Klc2 2.62, CGGGAUGACUACAAUCUGGTT against Ssbp3 -2.17, GGAGACACUGAAUGUGACATT against Ttyh1 -2.03, GGACCAGGAUAGGACCAAUTT against Avpr2 2.33, GGCCAGGACCUAAAUACAATT against Tmem231 3.25

z-score, inactive:
CCAAGGUGCUGUUGGUAUATT against Ssr2 0.248, GGAGGAGGAGCUGAAGAAATT against Atp12a -0.679, CCUACUAAACUCAGUCUUUTT against Kap 1.08, GGAGUAAUGAUAAGCCCUCTT against Tex264 -0.0637, GACAGUGAAGGCUUGCCAUTT against 1700019M22Rik -0.45, CGAAAAGGUGGACUUUUAGTT against Rnf4 -0.545, GCAUACAGCUCAACAGUCATT against Padi2 -0.51, GCAAGACAAGUUCUACGAUTT against Csad 1.83, GCGUGGAUUACAUUUCUCUTT against Depdc1a 0.392, GGAUGCACUGAGGAACUCATT against Atg101 -0.573, CGUGAAAAAGUUAGCAAGUTT against Tars2 0.198, GGAGGAAAGUAUGAAGAAATT against Cyp2j9 -0.337, GGCUCAGUACUUUCUAAAATT against Vmn1r72 -0.637, GCAUGAAGAGCUAAUGCUATT against Eprs -0.364, GGUUGCUAUUAUUAUUGGATT against Fnbp4 0.678, GGGCAACCCACAAUAAAAATT against B9d1 -1.66, GGAAAUGAUACCUUACCACTT against Zfp715 0.162, GGAGGAGAAGAAGAAGGCCTT against Unc119b 0.28, CCUUAUAAUUGACACUGAUTT against Toe1 0.312, GGGCCAAUUCUGAAACUUGTT against Il1f5 0.669, GGGCAAGGUGUAUUGUCAATT against D830050J10Rik -0.00921, GGUAGAGGUGGAAUGUAGCTT against Qprt 1.36, GGCUGCUUAGCUUUAAUGGTT against Ccdc177 -0.674, GGGCACUCAAGUGUAUGUCTT against Hpx 0.224, GGAGCUUAAAGUGAGCGGCTT against Lage3 -0.859, GGCGUAUGCAGAAUUCUACTT against Cox6c -0.0709, GCAUAAUUCUAAAGACGGGTT against Zfp143 -0.1, GGAAAGACCUCUUGAUAGGTT against Tbkbp1 0.113, UCUCCUACCUAUGCACAUATT against Panx2 -0.925, GGCAGCCAAGAGAUUGAAUTT against Suclg2 1.09, GCAUGUGUACCAUUUACCUTT against Prdx1 1.87, GGAAGUUUUGGGAGUGUGUTT against Map3k20 -1.08, GGAGGCAGUGUUUUGUCAATT against Fgd4 -0.912, GGCCAAGAAAAAAGAAAGATT against Slc22a2 0.126, GGAGAUUUUCAAGAGACUCTT against 0610010F05Rik 1.94, GCAUCUCAAGGAUCUUCGGTT against Syngr4 -0.0821, GGAGUGAGUCCUGAAGCAATT against Ifna12 -0.372, GGAUUGAAAGCUACUCGUGTT against Maf1 0.533, GCAGAUUAGCUUCGUCAACTT against Top2a -0.588, CCUCUUGAGGUCUCGUCAATT against Fam221b -0.0968, GGUGUCACCAUUUCAGUGGTT against Lbp 0.703, GGAUCCAUUUUGAGGAUUUTT against Vipr1 -0.056, GGAACAGGAAUAUGAAAGATT against Olfr836 -0.903, GGAGAAGCGGCAAAUGGAATT against Fam32a 0.429, GGGUAUGAGUGCAGACUAUTT against Zcchc9 0.803, GGUGUUGAACAAGUGCGACTT against Tescl -0.987, GCUACAAAGAGUAAAACUGTT against Zfp251 1.01, GGCUCUGAUGUUUCUAAAATT against Hdac10 1.29, GGCUAUGCAUCUCCUGUCATT against Gata4 -0.935, GGAGGUACCACAAAAGGCATT against Kif2c 0.0217, CCAGUAAACCUACAUGUUCTT against Htr3b -0.024, CCUUUUAUAACUGCUCUCUTT against Jpt2 -1.01
